SMILES strings stand for the structures. The whole screen tested about 1,400 compounds, of which about 940 (67%) were called active. Inconclusive results (about 27%) are left out. Calls come from the whole dose curve. The set was probably picked from earlier hits. A selection follows.
Potency is the fitted concentration of half-maximal effect.

Sequence of Atrial natriuretic peptide receptor 2 (Homo sapiens) (P20594 whole entry, looked up): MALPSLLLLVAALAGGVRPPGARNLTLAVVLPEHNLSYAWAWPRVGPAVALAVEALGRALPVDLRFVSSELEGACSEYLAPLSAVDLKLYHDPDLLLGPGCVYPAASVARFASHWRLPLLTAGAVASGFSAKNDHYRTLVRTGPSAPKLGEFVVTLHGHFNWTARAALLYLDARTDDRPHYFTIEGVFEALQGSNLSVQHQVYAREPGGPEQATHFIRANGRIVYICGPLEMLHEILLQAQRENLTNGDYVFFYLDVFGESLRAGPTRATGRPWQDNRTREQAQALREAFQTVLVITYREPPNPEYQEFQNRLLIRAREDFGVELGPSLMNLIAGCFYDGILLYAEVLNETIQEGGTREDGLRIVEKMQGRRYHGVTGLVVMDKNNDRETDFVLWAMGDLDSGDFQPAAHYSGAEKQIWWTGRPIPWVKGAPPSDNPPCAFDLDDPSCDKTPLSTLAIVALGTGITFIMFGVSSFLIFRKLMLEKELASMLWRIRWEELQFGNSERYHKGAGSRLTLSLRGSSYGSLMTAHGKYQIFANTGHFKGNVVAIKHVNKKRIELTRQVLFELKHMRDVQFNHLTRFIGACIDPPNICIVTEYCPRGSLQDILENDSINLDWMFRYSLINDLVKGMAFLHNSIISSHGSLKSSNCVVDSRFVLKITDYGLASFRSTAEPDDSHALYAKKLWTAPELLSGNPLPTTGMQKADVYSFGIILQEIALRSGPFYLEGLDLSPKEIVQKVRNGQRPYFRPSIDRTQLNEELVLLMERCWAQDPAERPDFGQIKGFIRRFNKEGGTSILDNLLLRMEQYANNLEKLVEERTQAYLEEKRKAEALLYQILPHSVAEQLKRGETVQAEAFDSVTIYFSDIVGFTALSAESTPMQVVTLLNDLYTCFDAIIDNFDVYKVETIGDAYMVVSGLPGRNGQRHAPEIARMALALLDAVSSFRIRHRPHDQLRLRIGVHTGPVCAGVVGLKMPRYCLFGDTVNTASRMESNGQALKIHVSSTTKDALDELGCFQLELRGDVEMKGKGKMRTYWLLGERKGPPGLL

The target of this assay is Atrial natriuretic peptide receptor 2 (Homo sapiens) (UniProt P20594). As to the kind of experiment: Natriuretic polypeptide receptor (hNpr2) antagonism - Subtype selectivity assay. Note: nearly all actives have a fitted effect of over 70% in size. Conditions: HEK293 hNpr2 GloSensor cGMP luminescence, CNP-stimulated; series mostly up to 57.6 µM; activity change, negative = inhibition: at the top concentration. On the procedure:
F. Fan, B. F. Binkowski, B. L. Butler, P. F. Stecha, M. K. Lewis, K. V. Wood, Novel genetically encoded biosensors using firefly luciferase. ACS Chem Biol 3, 346-351 (2008).
PROTOCOL TABLE (as described by Inglese J, Shamu CE and Guy RK. 2007) SEQUENCE No. (e.g., 1, 2, 3, etc.); PARAMETER (e.g., Cells, Incubation, Reagent, etc.); VALUE and DESCRIPTION. 1. Cells. Seed 1500 HEK293 cGMP-sensor cells expressing hNpr2 per well in 4uL into Greiner 1536-well white/solid bottom high base, TC plates. 2. Incubation. Incubate plated cells at 37C in 5% CO2, 95% RH overnight. 3. Reagent. Add 1uL per well GloSensor reagent from Promega (2% final concentration) or CO2 independent media vehicle control to respective columns of Greiner 1536-well plates. 4. Incubation. Incubate plated cells at ambient temperature for 2 h., protect from light. 5. Compounds. Library compounds and DMSO vehicle control added at 23nL per well, transferred by Pin Tool. 6. Incubation. Incubate plated cells for 30 min. at ambient temperature, protect from light. 7. Detector. GloSensor baseline pre-read luminescence measured using CCD-based camera (Viewlux). 8. Compound. Add 1uL of hNppC peptide to 1 nM final concentration to stimulate hNpr2 or CO2 independent media as vehicle control. 9. Incubation. Incubate treated cells at ambient temperature for 20 min., protect from light. 10. Detector. GloSensor post-hNppC luminescence measured using CCD-based camera (Viewlux). NOTES (numbers refer to Sequence numbers above) 1. HEK293 cells expressing hNpr2 and GIP/pGS-40F were grown to 85-95% confluence (48-72 h) in T175 culture flasks (CO2 independent media supplemented with 10% FBS, 1% Pen/Strep antibiotics, and 1 ug/mL puromycin). Trypsinize and harvest cells from T175 culture flasks and filter through 40 um cell strainer. Cells counted with Invitrogen Countess (30,000,000 - 50,000,000 cells/flask). Cells diluted to a final concentration of 375 cells/uL in CO2 independent media and a Millipore multidrop used to dispense 1500 cells per well (4uL/well) into 13 1536-well Greiner White/Solid bottom, high base tissue-culture treated (TC) plates and one Aurora 1536-well Black/Clear bottom, low base, TC plate (for visual inspection of cell health throughout the duration of the assay). 2. Cells incubated for 24 h. at 37C in 95% RH incubator with metal lid having gas-exchange holes. 3. Prepare GloSensor Reagent (Promega): Reconstitute GloSensor luciferase substrate by adding 8.2mL Hepes buffer to 250mg substrate, mix well, protect from light and stored at -80C. Prepare a fresh 12% GloSensor solution in CO2 independent supplemented plating media (see above). Mix well and store at ambient temperature, protected from light. 1uL 12% GloSensor Luciferase Reagent added (2% final concentration) to respective columns of 13 x 1536-well Greiner plate with BioRaptr, 1uL CO2 independent plating media added to respective columns as vehicle control with BioRaptr. 4. Cells incubated for 2 h. at ambient temperature, protected from light with metal lid having gas-exchange holes. 5. 23nL of library compounds or DMSO vehicle control transferred to 13 Greiner white/solid bottom high base, TC plates in 11 interplate 1:3 titrations (see Yasgar, A. et al. 2008) with Pintool. 6. Cells incubated for 30-50 min. at ambient temperature protected from light with metal lid having gas-exchange holes. 7. Read cellular baseline GloSensor luminescence in presence of test library compounds on the ViewLux [Exposure = 10 s.; Gain = High; Speed = Slow; and Binning = 2X.] 8. hNppC peptide agonist solution prepared at 1 mM (in H2O) stock concentration. From this a working dilution was prepared at 6 nM in CO2 Independent media. 1uL of 6 nM hNppC agonist (1 nM final concentration) or CO2 Independent media vehicle control dispensed into respective columns of 13 x Greiner 1536-well white/solid bottom, tissue culture plates with BioRaptr. 9. Cells incubated for 20 min. at ambient temperature, protected from light with metal lid having gas-exchange holes. 10. […]
With `O=C1c2cnc(-c3ccc(Cl)cc3)nc2OCCN1Cc1ccccc1`, the Potency is 35.3 µM (active).

Turning to `O=c1[nH]c(C2CCCN(Cc3ccccn3)C2)nn1-c1ccc(Cl)cc1` (centres undefined), the Potency is 10.9 µM (active). As to `COc1ccc(C2Cn3nnc(C(=O)N4CCN(C(=O)c5cccc(Cl)c5)CC4)c3CO2)cc1` (centres undefined), the Potency was 15.3 µM (active). Take `CC(C)c1cc(C(=O)N2CCC(n3cc(-c4ccccn4)nn3)CC2)n(C)n1`: the Potency is 19.3 µM (active). The same measure, in the same setting: in the case of `Cc1cc(N2CCCC(Cn3cc(Cc4ccccc4)nn3)C2)nc(N)n1` (centres undefined) it was 9.68 µM (active). Take `COc1cccc(-c2noc(CC3CCN(C(=O)c4ccc(F)cc4)CC3)n2)c1`: the Potency was 6.11 µM (active). The same measure, in the same setting: with `CN1CCN(C(=O)C(C)(C)Oc2nn(Cc3cccc(Cl)c3)c3ccccc23)CC1` the figure was 19.8 µM (active).

As for `CN(Cc1csc(-c2ccccc2)n1)c1cc(C2CC(O)C2)nc(N)n1` (centres undefined), the Potency was 3.85 µM (active). As to `CCN(CCCNC(=O)c1nnn2cc(-c3ccccc3)[nH]c(=O)c12)c1ccccc1`, the “activity change, negative = inhibition” value is -25.7% (inactive). As for `Cc1nn2c(c1-c1ccccc1-c1ccccc1)N(CC1CC1)CCC2`, the Potency was 3.14 µM (active). For the compound `COc1ccccc1Nc1cnc2ccc(N(C)Cc3cccnc3)nn12`, the Potency was 28 µM (active).

With `Cc1nc(-c2ccncc2)ncc1C(C)Nc1ncnc(C)c1C` (centres undefined), the Potency is 17.2 µM (active). Same read-out and setting: in the case of `O=C(c1ccc(Cl)cc1)N1CCCC(n2cc(-c3nc(-c4ccccc4)no3)nn2)C1` (centres undefined) it was 21.7 µM (active).

`COc1ccc(CN2C(=O)CO[C@H]3CN(Cc4ccc5c(c4)OCO5)C[C@H]32)cc1`: the Potency is 31.4 µM (active). `Cc1cccc(CN2CCc3nc(C(=O)Nc4ccc(Cl)cc4)oc3CC2)c1`: the Potency was 12.5 µM (active). For the compound `O=C(c1ccccc1)N1CCC(C(=O)N2CCC(Cc3nc(-c4ccc(F)cc4)no3)CC2)CC1`, the Potency is 19.3 µM (active). Take `COc1ccc(OCC2(C)COc3ccc(C(=O)Nc4cccnc4)cc3N2)cc1` (centres undefined): the Potency is 35.3 µM (active).

On to `OC1(Cc2cc(-c3ccccc3)no2)CCN(c2ncncn2)CC1`, for which the Potency is 8.62 µM (active). `O=C(c1ccccc1)N1CCNc2cnc(Nc3cccc(C(F)(F)F)c3)nc2C1`: the Potency was 28 µM (active).

Turning to `Cc1noc(C)c1-c1cc(-c2ccccc2Oc2ccccc2)cn2cncc12`, the Potency was 11.1 µM (active). For the compound `CC1(C(=O)NCc2ccc3c(c2)OCO3)CCc2cnc(NCc3ccccc3)nc21` (centres undefined), the Potency is 35.3 µM (active). On the same count and under the same terms, with `COc1ccc(CCNC(=O)c2noc(-c3ccc(C)cc3)n2)cc1OC` the figure was 21.7 µM (active); with `O=C(c1ccc(F)cc1F)N1CCN(c2cc(-c3ccc(Cl)cc3)[nH]n2)CC1`, 19.3 µM (active); with `O=C(Cc1c[nH]c2ncc(-c3ccccc3F)cc12)N1CCOCC1`, 15.7 µM (active). For `COc1cccc(NC(=O)Cn2c(N(C)Cc3ccccc3)nc(C)cc2=O)c1`, the Potency was 12.2 µM (active). Take `Cc1ccc(C(=O)N2CCN(c3cc(-c4ccc(Cl)cc4)[nH]n3)CC2)c(C)c1`: the Potency was 9.68 µM (active). In the case of `COc1ccc(-c2noc(CC3CCN(C(=O)CC4CCCCC4)CC3)n2)cc1`, the Potency is 12.2 µM (active). The same measure, in the same setting: with `COc1cccc(CNC(=O)Cn2c(N(C)Cc3ccccc3)nc(C)cc2=O)c1OC` the figure was 27.3 µM (active); with `CCc1ccc(C(=O)N2CCN(c3cc(-c4ccc(F)cc4)[nH]n3)CC2)cc1`, 21.7 µM (active). For the compound `Cc1ccc2c(c1)nc1n2[C@@H](CNS(=O)(=O)c2ccccc2)COC1`, the Potency was 31.4 µM (active).

As for `O=C1Nc2ccccc2CN(Cc2ccccc2)C12CCNCC2`, the Potency was 17.2 µM (active). Same read-out and setting: with `CC1=NS(=O)(=O)N(C)C=C1C(=O)OCc1nc(-c2ccc(C)cc2)no1` the figure was 13.7 µM (active). Take `O=[S+]1([O-])NCC2(CCCN(Cc3ccc(C(F)(F)F)cc3)C2)Oc2ncccc21` (centres undefined): the Potency is 15.3 µM (active). On the same count and under the same terms, with `O=C(c1ccc(F)cc1Cl)N1CCC(n2cc(-c3nc(-c4ccccc4)no3)nn2)C1` (centres undefined) the figure was 5.44 µM (active); with `CC(C)(C)c1csc(NC(=O)c2ccc3c(c2)OCCN(C2CCC2)C3)n1`, 35.3 µM (active). With `Cc1ccc(OCc2nc(C3CCN(C(=O)CCc4nc5ccc(Cl)cc5[nH]4)CC3)no2)cc1`, the Potency was 24.3 µM (active). Take `COc1ccc(C(=O)N2CCC(n3cc(-c4nc(C(C)C)no4)nn3)CC2)cc1F`: the “activity change, negative = inhibition” value was -20.8% (inactive).

Regarding `CN(C)CCNC(=O)C(C)(C)Oc1nn(Cc2cccc(Cl)c2)c2ccccc12`, the Potency was 31.4 µM (active). On the same count and under the same terms, with `COc1ccc(-c2noc(CC3CCN(C(=O)Cc4ccc(OC)c(OC)c4)CC3)n2)cc1` the figure was 5.44 µM (active); with `O=C(c1ccc2cc[nH]c2c1)N1CCC2(CC1)N=C(c1ccc(Cl)cc1)NO2`, 21.7 µM (active); with `O=C(c1cc(F)ccc1Cl)N1CCN(c2cc(-c3ccc(F)cc3)[nH]n2)CC1`, 24.3 µM (active). `C1CCC(COCCc2noc(C3CNC3)n2)C1`: the Potency was 21.7 µM (active).

As for `O=C1NCN(Cc2ccc(Cl)cc2)C12CCN(Cc1ccccc1)CC2`, the Potency is 19.3 µM (active). The same measure, in the same setting: in the case of `Cc1ccc2nc(C3CCCN(Cc4ccc(C#N)cc4)C3)[nH]c(=O)c2c1` (centres undefined) it was 24.3 µM (active); in that of `O=C(NCC1CC1)c1nc2c(o1)CCN(Cc1cccc(F)c1F)CC2`, 28 µM (active). Consider `Cc1c[nH]c(CN2CCCC(CCc3ccc(F)cc3F)C2)c(C)c1=O` (centres undefined), for which the Potency is 3.85 µM (active). For the compound `COc1ccc(CC(=O)N2CCC(Cc3nc(-c4ccccc4)no3)CC2)cc1OC`, the Potency was 15.3 µM (active). Same read-out and setting: with `O=C(c1ccccn1)N1CC(Oc2ccc(-c3noc(C4CC4)n3)cc2)C1` the figure was 19.3 µM (active); with `O=C(NCc1nnc2cc(-c3nc(C4CC4)no3)ccn12)c1ccc(F)cc1Cl`, 13.7 µM (active).

Values taken from PubChem BioAssay AID1347046 (National Center for Advancing Translational Sciences (NCATS), 2019).
